Some test systems named below: SR leukemia; RPMI-8226 leukemia; OVCAR-8 ovarian; OVCAR-5 ovarian; OVCAR-4 ovarian; SK-OV-3 ovarian; IGROV1 ovarian; OVCAR-3 ovarian; HS 578T breast; NCI/ADR-RES ovarian; T-47D breast; BT-549 breast; MDA-MB-435 melanoma; SW-620 colon; MCF7 breast; HCT-116 colon; HCC-2998 colon; KM12 colon.
Holding throughout (assay): NCI-60 one-dose screen, 48 h (100 = growth as untreated, 0 = no growth, -100 = all killed)
What all share (settings): 10 µM unless noted

Growth data for eight molecules are collected here from PubChem BioAssay (NCI).

About 83,000 compounds went through this panel and 20% of them were active in at least one assay; those are over-represented in the sample as a whole.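 Values shown are percent growth following 48 h exposure of cells in 96-well plates to a single concentration of compound; below 10 was considered active.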 Values without a mark were called inactive. Active and inactive are the calls of the source.

For the molecule `CN1C(=O)N(C)C2Nn3c(s/c(=C\c4ccc(C(F)(F)F)cc4)c3=O)=NC21` (centres undefined), the growth is 96.9% in the experiment on SR leukemia; 106% in the experiment on RPMI-8226 leukemia; 108% in the experiment with OVCAR-8 ovarian; 103% in the experiment on OVCAR-5 ovarian; 102% with OVCAR-4 ovarian; 111% in the experiment on SK-OV-3 ovarian. The growth was 101% with IGROV1 ovarian; 106% in the experiment with OVCAR-3 ovarian; 105% with HS 578T breast; 99.8% in the experiment with NCI/ADR-RES ovarian; 107% in the experiment on T-47D breast; 113% in the experiment with BT-549 breast. The growth in the experiment on MDA-MB-435 melanoma is 91.4%; in the experiment with SW-620 colon, 101%; in the experiment with MCF7 breast it was 92%; in the experiment with HCT-116 colon it was 107%; in the experiment with HCC-2998 colon it was 113%; with KM12 colon, 99.7%.
Turning to `C=C(C)[C@@H]1CC[C@]2(C(=O)NCCNCCN)CC[C@]3(C)[C@H](CC[C@@H]4[C@@]5(C)C/C(=C/c6ccncc6)C(=O)C(C)(C)[C@@H]5CC[C@]43C)[C@@H]12`, the growth in the experiment on SR leukemia is 95.4%; in the experiment on RPMI-8226 leukemia, 90.5%; in the experiment with OVCAR-8 ovarian it was 101%; in the experiment with OVCAR-5 ovarian, 103%; with OVCAR-4 ovarian, 89.9%; in the experiment on SK-OV-3 ovarian it was 109%. Also, the growth in the experiment with IGROV1 ovarian is 87.6%; in the experiment on OVCAR-3 ovarian it was 97.9%; in the experiment on HS 578T breast, 86.7%; in the experiment with NCI/ADR-RES ovarian, 101%; with T-47D breast, 80.8%; in the experiment on BT-549 breast it was 95.2%. The growth in the experiment with MDA-MB-435 melanoma is 92.7%; in the experiment on SW-620 colon, 92.7%; in the experiment on MCF7 breast, 97.6%; in the experiment with HCT-116 colon, 83.7%; in the experiment on HCC-2998 colon, 91.6%; in the experiment on KM12 colon, 96.9%.
For `Fc1cccc(CNc2c3ccccc3nc3ccccc23)c1F`, the growth in the experiment on SR leukemia was 38.2%; in the experiment on RPMI-8226 leukemia, 52.9%; with OVCAR-8 ovarian it was 50.8%; in the experiment with OVCAR-5 ovarian it was 73.3%; with OVCAR-4 ovarian, 49.9%; in the experiment on SK-OV-3 ovarian, 75.8%. For the same molecule, the growth with IGROV1 ovarian was 52.7%; in the experiment on OVCAR-3 ovarian it was 86.1%; in the experiment with HS 578T breast it was 87%; in the experiment on NCI/ADR-RES ovarian, 48.5%; in the experiment on T-47D breast, 68.3%; in the experiment on BT-549 breast it was 90.6%. Besides, the growth in the experiment on MDA-MB-435 melanoma was 87.3%; with SW-620 colon, 41.4%; with MCF7 breast, 29.8%; in the experiment on HCT-116 colon, 17.5%; in the experiment with HCC-2998 colon, 58.4%; in the experiment with KM12 colon, 87%.
With `CC(O)c1cnc(/C=C2\SC(=S)N(Cc3ccccc3)C2=O)s1` (centres undefined), the growth in the experiment on SR leukemia was 32%; in the experiment with RPMI-8226 leukemia, 4.74% (active); with OVCAR-8 ovarian, 52.1%; in the experiment on OVCAR-5 ovarian, 90.1%; in the experiment with OVCAR-4 ovarian, 101%; in the experiment on SK-OV-3 ovarian, 95.7%. Besides, the growth in the experiment with IGROV1 ovarian is 94%; with OVCAR-3 ovarian, 53.2%; in the experiment on HS 578T breast, 95.3%; with NCI/ADR-RES ovarian it was 92.7%; in the experiment with T-47D breast, 41.7%; with BT-549 breast, 86.9%. Also, the growth with MDA-MB-435 melanoma is 25.3%; with SW-620 colon it was 39.7%; in the experiment with MCF7 breast, 27.4%; in the experiment on HCT-116 colon it was 20.2%; in the experiment with HCC-2998 colon, 107%; in the experiment with KM12 colon it was 30.3%.
On to `COc1ccc(C(=O)Nc2cccc(C3CC(=O)c4c(cc(OC)c(OC)c4OC)O3)c2)cc1` (centres undefined), for which the growth in the experiment on SR leukemia is 13.3%; in the experiment with RPMI-8226 leukemia, 11.2%; with OVCAR-8 ovarian it was 17.7%; in the experiment on OVCAR-5 ovarian, 46%; in the experiment with OVCAR-4 ovarian, 43.5%; in the experiment with SK-OV-3 ovarian, 20.6%. Further, the growth in the experiment with IGROV1 ovarian is 36%; in the experiment on OVCAR-3 ovarian, 1.51% (active); in the experiment with HS 578T breast, 5.72% (active); with NCI/ADR-RES ovarian, 8.74% (active); in the experiment with T-47D breast, 7.66% (active); in the experiment on BT-549 breast, 34.7%. For the same molecule, the growth in the experiment on MDA-MB-435 melanoma is -47.3% (active); in the experiment on SW-620 colon, 27.3%; with MCF7 breast, 15.2%; with HCT-116 colon, 10.9%; in the experiment with HCC-2998 colon, 64.9%; with KM12 colon, 13.8%.
For `N#CC1=C(N)Oc2c(sc3c(Br)cccc23)C1c1ccc(F)cc1` (centres undefined), the growth is 5.83% (active) in the experiment with SR leukemia; 16.7% in the experiment on RPMI-8226 leukemia; 25.3% in the experiment with OVCAR-8 ovarian; 30.9% in the experiment on OVCAR-5 ovarian; 56.4% with OVCAR-4 ovarian; 37.4% in the experiment with SK-OV-3 ovarian. For the same molecule, the growth in the experiment with IGROV1 ovarian is 26.9%; in the experiment on OVCAR-3 ovarian, 9.66% (active); in the experiment on HS 578T breast, 42%; with NCI/ADR-RES ovarian, 9.77% (active); with T-47D breast, 50%; with BT-549 breast, 25.3%. For the same molecule, the growth was -10.3% (active) with MDA-MB-435 melanoma; 32.2% with SW-620 colon; 12.1% in the experiment with MCF7 breast; 11.9% with HCT-116 colon; 23.5% in the experiment on HCC-2998 colon; 23.1% with KM12 colon.
Consider `COc1ccc(C/C(C)=C(/c2ccc(OCCN3CCCCC3)cc2)c2ccc(OC(=O)NCc3ccccc3)cc2)cc1`, for which the growth is -58% (active) in the experiment with SR leukemia; -62.3% (active) with RPMI-8226 leukemia; -83.5% (active) with OVCAR-8 ovarian; -78.6% (active) in the experiment on OVCAR-5 ovarian; -91.4% (active) in the experiment on OVCAR-4 ovarian; -93.7% (active) in the experiment with SK-OV-3 ovarian. For the same molecule, the growth in the experiment with IGROV1 ovarian is -71.1% (active); with OVCAR-3 ovarian, -89.2% (active); in the experiment on HS 578T breast it was -57.6% (active); in the experiment with NCI/ADR-RES ovarian, -75.7% (active); in the experiment with T-47D breast, -82.3% (active); in the experiment on BT-549 breast, -76.4% (active). For the same molecule, the growth in the experiment with MDA-MB-435 melanoma was -95.4% (active); with SW-620 colon, -83.5% (active); in the experiment on MCF7 breast, -84.6% (active); in the experiment on HCT-116 colon, -90.3% (active); in the experiment on HCC-2998 colon, -92.5% (active); in the experiment with KM12 colon, -81.2% (active).
For `N#Cc1cccc(-c2c(-c3ccc4ccccc4c3)oc3ccccc3c2=O)c1`, the growth in the experiment with SR leukemia was 9.67% (active); in the experiment with RPMI-8226 leukemia, 46.2%; in the experiment on OVCAR-8 ovarian, 62.4%; with OVCAR-5 ovarian, 53.3%; with OVCAR-4 ovarian it was 68.1%; in the experiment with SK-OV-3 ovarian it was 51%. The growth is 36.5% with IGROV1 ovarian; 40.2% with OVCAR-3 ovarian; 69% with HS 578T breast; 27.2% in the experiment with NCI/ADR-RES ovarian; 45.1% with T-47D breast; 34.1% in the experiment with BT-549 breast. Moreover, the growth in the experiment on MDA-MB-435 melanoma was -26.8% (active); in the experiment on SW-620 colon, 14.6%; with MCF7 breast, 20.3%; in the experiment with HCT-116 colon, 12.4%; in the experiment with HCC-2998 colon, 68.8%; in the experiment on KM12 colon, 25.9%.
